From the supplement of paper PMC10849652
Of roughly 7,900 targets only a part is listed; those with a hit were picked by preference. About 0.6% of all pairs of compound and target were hits.

Assays:
Assay in all cases: log2 fold change, soluble protein after heating vs DMSO (PISA); higher = thermal stabilisation; K562 cells, 10 uM, 30 min; active = over 0.2 and 3.5 SD of the protein, either way, in both replicates (recomputed)
[1] = compound: CC1=C(C=C(C=C1)NC(=O)C2=CC(=CC=C2)C(C)(C)C#N)NC3=CC4=C(C=C3)N=CN(C4=O)C
How it was run: (§1)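 K562 cells (2×10^6 cells/mL) were treated with 10 μM compound for 30 min, and aliquots were heated for 3 min over 48°C-58°C. Pooled aliquots were extracted in PBS with 0.5% NP-40 at 4°C, and the supernatant after 21,000xg for 90 min was measured by TMTpro 16plex LC-MS/MS with channel sums equalised. Reported thermal stability, relative to control samples and from duplicates, is a log2 fold change.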

[2] = compound: CC1=C(C=C(C=C1)NC(=O)C2=CC(=CC=C2)N(C)C)NC(=O)C3=CC=C(C=C3)O
How it was run: as §1

[3] = compound: CC1=CC=C(C=C1)SC2=C3C=C(SC3=CN=C2)C(=O)N
How it was run: as §1

[4] = compound: CC1=NC(=CC=C1)C2=C(N=C(N2)C(C)(C)C)C3=CC4=NC=CN=C4C=C3
How it was run: as §1

Nexturastat A = compound: CCCCN(Cc1ccc(C(=O)NO)cc1)C(=O)Nc1ccccc1 [Nexturastat A]
How it was run: as §1

[5] = compound: CCCS(=O)(=O)Nc1ccc(F)c(C(=O)c2c[nH]c3ncc(Cl)cc23)c1F
How it was run: as §1

[6] = compound: CCCc1cc(C)[nH]c(=O)c1CNC(=O)c1cc(-c2ccnc(N3CCN(C)CC3)c2)cc2c1cnn2C(C)C
How it was run: as §1

givinostat = compound: CCN(CC)Cc1ccc2cc(COC(=O)Nc3ccc(C(=O)NO)cc3)ccc2c1 [givinostat]
How it was run: as §1

barasertib = compound: CCN(CCCOc1ccc2c(Nc3cc(CC(=O)Nc4cccc(F)c4)[nH]n3)ncnc2c1)CCOP(=O)(O)O [barasertib]
How it was run: as §1

vemurafenib = compound: CCCS(=O)(=O)Nc1ccc(F)c(C(=O)c2c[nH]c3ncc(-c4ccc(Cl)cc4)cc23)c1F [vemurafenib]
How it was run: as §1

Measured: log2 fold change

DYNC1I2 isoform 2 (UniProt Q13409)
inactive: [1] 0.006 | [2] -0.054 | [3] -0.179 | [4] 0.061 | Nexturastat A 0.047 | [5] 0.018 | [6] 0.271 | givinostat 0.044 | barasertib 0.015

EEF1B2 (UniProt P24534)
inactive: [1] 0.024 | [2] -0.025 | [3] -0.007 | [4] 0.031 | Nexturastat A 0.031 | vemurafenib 0.024 | [5] 0.02 | [6] -0.009 | givinostat 0.023 | barasertib 0.055

DOCK8 (UniProt Q8NF50)
inactive: [1] -0.094 | [2] -0.051 | [4] -0.086 | Nexturastat A 0.468 | vemurafenib 0.134 | [6] 0.093 | givinostat 0.245 | barasertib 0.055

DBR1 (UniProt Q9UK59)
inactive: [1] -0.005 | [2] 0.028 | [3] 0.007 | [4] 0.049 | Nexturastat A -0.007 | vemurafenib 0.024 | [5] 0.037 | [6] -0.033 | givinostat -0.16 | barasertib -0.022

FAM117A (UniProt Q9C073)
inactive: [1] 0.036 | [2] 0.013 | [3] -0.007 | [4] -0.034 | Nexturastat A 0.004 | vemurafenib -0.023 | [5] -0.004 | [6] -0.001 | givinostat 0.109 | barasertib 0.053

EPHB4 (UniProt P54760)
inactive: [1] 0.057 | [2] -0.07 | [3] 0.392 | [5] -0.126 | [6] 0.001

DENND10 (UniProt Q8TCE6)
inactive: [1] 0.022 | [2] 0.036 | [3] 0.029 | Nexturastat A -0.119 | vemurafenib -0.023 | [5] 0.01 | [6] -0.023 | givinostat 0.131 | barasertib 0.036

FAM241A (UniProt Q8N8J7)
inactive: [2] -0.012 | [3] -0.031 | [4] -0.028 | vemurafenib -0.083 | [5] 0.015 | [6] -0.009 | givinostat -0.037 | barasertib 0.06
active: [1] 0.536

DEGS1 (UniProt O15121)
Chain of UniProt O15121 (O15121 whole entry, looked up): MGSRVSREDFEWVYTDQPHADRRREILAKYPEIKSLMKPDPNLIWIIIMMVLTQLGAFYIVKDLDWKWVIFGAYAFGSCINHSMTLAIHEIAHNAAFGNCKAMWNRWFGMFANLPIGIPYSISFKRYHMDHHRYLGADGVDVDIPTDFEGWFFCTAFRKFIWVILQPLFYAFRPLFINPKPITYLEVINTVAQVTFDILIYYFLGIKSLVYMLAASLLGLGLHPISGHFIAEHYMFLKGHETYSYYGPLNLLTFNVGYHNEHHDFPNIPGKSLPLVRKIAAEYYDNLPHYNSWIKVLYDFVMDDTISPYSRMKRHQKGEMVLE
inactive: [1] -0.088 | [3] 0.003 | Nexturastat A -0.062 | vemurafenib -0.185 | [5] 0.033 | [6] -0.053 | givinostat -0.023 | barasertib -0.018

DERPC (UniProt P0CG12)
inactive: [2] -0.052 | [4] 0.005 | vemurafenib 0.07 | [6] -0.029 | barasertib 0.012
active: givinostat 0.454

EEF2K (UniProt O00418)
Chain of UniProt O00418 (O00418 whole entry, looked up): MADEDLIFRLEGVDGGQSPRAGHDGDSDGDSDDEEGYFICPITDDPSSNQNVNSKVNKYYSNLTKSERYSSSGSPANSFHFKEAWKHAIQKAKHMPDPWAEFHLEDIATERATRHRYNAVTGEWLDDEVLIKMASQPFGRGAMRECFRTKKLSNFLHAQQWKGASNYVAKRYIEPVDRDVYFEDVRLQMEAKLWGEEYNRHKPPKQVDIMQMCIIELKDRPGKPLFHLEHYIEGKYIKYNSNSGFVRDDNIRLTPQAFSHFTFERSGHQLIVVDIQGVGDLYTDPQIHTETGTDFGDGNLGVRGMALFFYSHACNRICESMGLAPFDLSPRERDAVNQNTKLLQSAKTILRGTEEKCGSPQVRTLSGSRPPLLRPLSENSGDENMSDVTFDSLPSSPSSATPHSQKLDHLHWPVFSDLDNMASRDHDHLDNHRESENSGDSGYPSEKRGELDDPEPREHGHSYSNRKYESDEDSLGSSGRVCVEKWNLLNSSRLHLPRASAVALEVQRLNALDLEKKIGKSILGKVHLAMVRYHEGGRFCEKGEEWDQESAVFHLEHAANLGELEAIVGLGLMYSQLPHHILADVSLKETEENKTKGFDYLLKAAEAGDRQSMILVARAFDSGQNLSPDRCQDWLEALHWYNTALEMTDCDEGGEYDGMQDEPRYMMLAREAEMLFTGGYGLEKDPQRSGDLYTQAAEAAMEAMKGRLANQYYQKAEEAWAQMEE
inactive: [2] 0.006 | [3] 0.043 | Nexturastat A 0.201 | vemurafenib 0.089 | [5] 0.157 | [6] 0.15 | givinostat -0.041

DENND1A isoform 6 (UniProt Q8TEH3)
inactive: [3] 0.025 | [4] -0.009 | vemurafenib -0.119 | [5] 0.114 | barasertib 0.293

DCAF4 (UniProt Q8WV16)
Chain of UniProt Q8WV16 (Q8WV16 whole entry, looked up): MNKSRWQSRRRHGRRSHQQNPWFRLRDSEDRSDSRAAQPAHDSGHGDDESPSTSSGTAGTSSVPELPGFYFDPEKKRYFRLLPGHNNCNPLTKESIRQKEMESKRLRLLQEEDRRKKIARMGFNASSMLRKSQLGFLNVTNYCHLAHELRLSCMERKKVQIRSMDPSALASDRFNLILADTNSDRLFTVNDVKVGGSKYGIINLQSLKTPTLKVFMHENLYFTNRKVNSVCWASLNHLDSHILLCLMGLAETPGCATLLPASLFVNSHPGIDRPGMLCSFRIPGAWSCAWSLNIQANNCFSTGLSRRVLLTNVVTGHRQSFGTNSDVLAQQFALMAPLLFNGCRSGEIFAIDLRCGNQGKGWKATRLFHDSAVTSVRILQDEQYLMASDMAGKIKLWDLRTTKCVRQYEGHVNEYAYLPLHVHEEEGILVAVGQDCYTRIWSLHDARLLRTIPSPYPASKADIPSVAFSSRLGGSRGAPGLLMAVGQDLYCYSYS
inactive: [1] 0.03 | [2] 0.072 | Nexturastat A -0.132 | [6] -0.061

FAM135A (UniProt Q9P2D6)
inactive: [1] -0.178 | vemurafenib -0.042 | givinostat 0.131
active: Nexturastat A 0.5

EHBP1 (UniProt Q8NDI1)
inactive: [6] -0.028

FADS1 (UniProt F5GYH4)
inactive: [4] -0.254 | vemurafenib -0.052 | barasertib 0.024

ELAC1 (UniProt Q9H777)
inactive: [1] 0.003 | [3] -0.051 | [4] -0.049 | Nexturastat A 0.011 | vemurafenib -0.017 | [5] 0.007 | givinostat -0.023

ELOVL7 (UniProt A1L3X0)
inactive: Nexturastat A 0.016 | givinostat 0.034

DOLPP1 (UniProt Q86YN1)
inactive: [2] 0.012 | [3] -0.094 | [4] 0.026 | vemurafenib -0.057 | [5] -0.042 | [6] -0.018 | givinostat -0.027 | barasertib 0.057

EDRF1 (UniProt Q3B7T1)
Chain of UniProt Q3B7T1 (Q3B7T1 whole entry, looked up): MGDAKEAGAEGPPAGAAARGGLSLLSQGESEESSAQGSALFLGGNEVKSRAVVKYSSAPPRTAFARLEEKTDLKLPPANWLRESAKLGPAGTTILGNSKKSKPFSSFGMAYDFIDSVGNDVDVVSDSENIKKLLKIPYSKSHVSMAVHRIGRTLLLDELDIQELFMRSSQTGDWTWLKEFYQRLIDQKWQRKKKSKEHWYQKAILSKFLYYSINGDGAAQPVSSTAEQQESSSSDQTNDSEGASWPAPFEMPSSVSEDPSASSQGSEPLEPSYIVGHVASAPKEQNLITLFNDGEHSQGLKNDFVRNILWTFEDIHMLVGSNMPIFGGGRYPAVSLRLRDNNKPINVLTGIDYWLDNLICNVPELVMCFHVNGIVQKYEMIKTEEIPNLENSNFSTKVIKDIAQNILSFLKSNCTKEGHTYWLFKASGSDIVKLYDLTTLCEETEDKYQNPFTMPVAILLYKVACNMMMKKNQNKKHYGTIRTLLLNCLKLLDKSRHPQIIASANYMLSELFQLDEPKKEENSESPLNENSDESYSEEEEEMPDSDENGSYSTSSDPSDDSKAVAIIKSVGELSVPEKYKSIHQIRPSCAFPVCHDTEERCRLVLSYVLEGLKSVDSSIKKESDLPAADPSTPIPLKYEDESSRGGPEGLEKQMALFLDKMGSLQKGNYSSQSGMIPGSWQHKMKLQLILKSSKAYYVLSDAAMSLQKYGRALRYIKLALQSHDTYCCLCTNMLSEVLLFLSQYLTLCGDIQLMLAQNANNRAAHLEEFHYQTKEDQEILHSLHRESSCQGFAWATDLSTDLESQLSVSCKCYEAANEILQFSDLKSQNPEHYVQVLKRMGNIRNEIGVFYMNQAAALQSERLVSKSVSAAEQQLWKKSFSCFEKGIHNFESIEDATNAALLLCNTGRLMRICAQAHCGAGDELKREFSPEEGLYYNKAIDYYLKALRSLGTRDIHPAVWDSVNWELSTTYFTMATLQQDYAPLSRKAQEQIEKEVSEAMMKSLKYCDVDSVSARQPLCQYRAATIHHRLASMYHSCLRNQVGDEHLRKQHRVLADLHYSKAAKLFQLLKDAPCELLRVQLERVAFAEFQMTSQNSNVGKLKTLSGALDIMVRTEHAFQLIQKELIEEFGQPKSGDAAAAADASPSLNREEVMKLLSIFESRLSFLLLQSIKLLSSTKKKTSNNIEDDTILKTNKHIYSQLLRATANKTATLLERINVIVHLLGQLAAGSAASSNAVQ
inactive: [1] -0.022 | [2] 0.21 | Nexturastat A -0.042 | [6] 0.019 | givinostat 0.114 | barasertib -0.036

EID1 (UniProt Q9Y6B2)
Chain of UniProt Q9Y6B2 (Q9Y6B2 whole entry, looked up): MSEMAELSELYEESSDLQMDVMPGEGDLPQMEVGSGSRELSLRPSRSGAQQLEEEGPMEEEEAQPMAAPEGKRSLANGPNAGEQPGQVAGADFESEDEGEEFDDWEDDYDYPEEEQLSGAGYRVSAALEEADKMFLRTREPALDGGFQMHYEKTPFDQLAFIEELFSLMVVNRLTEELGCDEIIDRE
inactive: [1] -0.047 | [3] 0.019 | Nexturastat A 0.18 | [5] -0.107 | [6] 0.135 | givinostat -0.134

DNAJB1 (UniProt M0R128)
inactive: vemurafenib -0.002 | barasertib 0.135

DHRS13 (UniProt Q6UX07)
inactive: [1] -0.106 | [2] 0.027 | [4] -0.055 | vemurafenib -0.062 | [6] 0.084 | givinostat 0.249

EPHX2 (UniProt E5RI53)
inactive: Nexturastat A 0.029 | barasertib 0.094

ERF (UniProt P50548)
inactive: [1] -0.551 | Nexturastat A 0.033 | givinostat -0.133

EIF4G1 (UniProt Q04637)
inactive: vemurafenib -0.071

F2RL3 (UniProt Q96RI0)
Chain of UniProt Q96RI0 (Q96RI0 whole entry, looked up): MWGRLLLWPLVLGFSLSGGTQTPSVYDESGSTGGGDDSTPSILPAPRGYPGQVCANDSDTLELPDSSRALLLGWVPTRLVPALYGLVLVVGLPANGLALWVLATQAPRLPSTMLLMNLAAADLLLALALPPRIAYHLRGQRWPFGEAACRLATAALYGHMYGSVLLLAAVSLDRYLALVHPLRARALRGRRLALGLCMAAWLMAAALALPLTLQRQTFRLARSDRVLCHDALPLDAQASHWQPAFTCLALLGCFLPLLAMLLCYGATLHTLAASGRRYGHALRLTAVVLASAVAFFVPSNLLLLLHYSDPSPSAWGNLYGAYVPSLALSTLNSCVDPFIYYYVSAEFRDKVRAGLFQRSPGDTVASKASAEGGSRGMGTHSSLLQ
inactive: [2] 0.032 | [3] 0.053 | vemurafenib -0.156 | [5] 0.035 | givinostat -0.06

FAM193B (UniProt Q96PV7)
inactive: [1] -0.16 | [3] -0.114 | [4] -0.034 | Nexturastat A 0.054 | vemurafenib -0.114 | [5] 0.005 | barasertib 0.045

FAM160A2 isoform 2 (UniProt Q8N612)
Chain of UniProt Q8N612 (Q8N612 whole entry, looked up): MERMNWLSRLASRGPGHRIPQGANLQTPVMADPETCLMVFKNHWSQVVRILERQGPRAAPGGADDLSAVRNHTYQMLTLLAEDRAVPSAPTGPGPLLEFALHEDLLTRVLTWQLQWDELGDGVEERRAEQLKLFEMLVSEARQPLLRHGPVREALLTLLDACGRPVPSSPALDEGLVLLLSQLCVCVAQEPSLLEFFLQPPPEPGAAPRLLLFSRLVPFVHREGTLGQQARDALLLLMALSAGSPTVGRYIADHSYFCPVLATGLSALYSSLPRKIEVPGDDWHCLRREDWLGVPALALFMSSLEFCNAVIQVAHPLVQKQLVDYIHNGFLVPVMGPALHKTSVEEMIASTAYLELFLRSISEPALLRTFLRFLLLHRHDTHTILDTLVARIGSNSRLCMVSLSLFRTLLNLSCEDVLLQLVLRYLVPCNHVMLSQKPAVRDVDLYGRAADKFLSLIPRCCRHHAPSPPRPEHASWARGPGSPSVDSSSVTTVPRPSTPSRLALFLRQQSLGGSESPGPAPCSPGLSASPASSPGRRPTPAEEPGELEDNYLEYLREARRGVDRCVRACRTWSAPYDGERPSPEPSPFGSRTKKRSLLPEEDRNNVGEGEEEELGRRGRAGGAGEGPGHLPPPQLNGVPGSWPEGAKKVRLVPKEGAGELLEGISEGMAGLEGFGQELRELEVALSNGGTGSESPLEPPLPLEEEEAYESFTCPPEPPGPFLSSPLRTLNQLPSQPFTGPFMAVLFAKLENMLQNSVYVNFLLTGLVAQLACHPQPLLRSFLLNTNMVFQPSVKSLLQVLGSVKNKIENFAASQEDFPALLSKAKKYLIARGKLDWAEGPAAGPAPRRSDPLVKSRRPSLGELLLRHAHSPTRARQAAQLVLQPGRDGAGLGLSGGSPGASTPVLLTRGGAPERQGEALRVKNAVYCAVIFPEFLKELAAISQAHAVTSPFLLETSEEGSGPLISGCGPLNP
inactive: [2] 0.134 | [4] 0.016 | Nexturastat A -0.066 | vemurafenib -0.164 | [6] -0.172 | barasertib 0.109

EIF3J isoform 2 (UniProt O75822)
Chain of UniProt O75822 (O75822 whole entry, looked up): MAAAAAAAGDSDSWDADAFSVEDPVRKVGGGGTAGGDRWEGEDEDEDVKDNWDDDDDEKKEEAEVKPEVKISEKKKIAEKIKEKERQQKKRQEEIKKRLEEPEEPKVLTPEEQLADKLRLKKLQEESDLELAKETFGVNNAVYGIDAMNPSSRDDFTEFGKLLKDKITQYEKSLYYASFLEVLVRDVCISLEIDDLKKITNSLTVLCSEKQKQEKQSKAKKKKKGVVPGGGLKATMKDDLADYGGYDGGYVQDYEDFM
inactive: [1] -0.1 | [3] 0.032 | [4] -0.02 | Nexturastat A 0.048 | vemurafenib -0.17 | [5] -0.062 | [6] -0.613 | givinostat -0.129 | barasertib -0.071

FAM117B (UniProt Q6P1L5)
inactive: [2] -0.035 | [4] -0.126 | Nexturastat A 0.394 | vemurafenib 0.043 | givinostat 0.212

DHPS (UniProt M0R1T2)
inactive: [1] 0.118 | barasertib 0.11

EZH2 isoform 2 (UniProt Q15910)
active: [6] 0.949
inactive: [1] 0.063 | [3] 0.127 | [4] 0.149 | Nexturastat A -0.173 | vemurafenib 0.377 | [5] 0 | givinostat 0.097 | barasertib 0.045

EEF1D isoform 3 (UniProt P29692)
inactive: [6] -0.674 | givinostat -0.236

DDX46, A0A0C4DG89
inactive: Nexturastat A 0.058 | [6] 0.149

CYP24A1 (UniProt Q07973)
inactive: [2] 0.051 | [3] -0.039 | [4] -0.306 | vemurafenib -0.198 | [5] -0.057 | [6] -0.183 | givinostat 0.233 | barasertib -0.146

DOP1A (UniProt Q5JWR5)
active: Nexturastat A 0.47
inactive: vemurafenib 0.045 | [6] -0.166 | givinostat 0.057 | barasertib -0.047

CTSS (UniProt P25774)
Chain of UniProt P25774 (P25774 whole entry, looked up): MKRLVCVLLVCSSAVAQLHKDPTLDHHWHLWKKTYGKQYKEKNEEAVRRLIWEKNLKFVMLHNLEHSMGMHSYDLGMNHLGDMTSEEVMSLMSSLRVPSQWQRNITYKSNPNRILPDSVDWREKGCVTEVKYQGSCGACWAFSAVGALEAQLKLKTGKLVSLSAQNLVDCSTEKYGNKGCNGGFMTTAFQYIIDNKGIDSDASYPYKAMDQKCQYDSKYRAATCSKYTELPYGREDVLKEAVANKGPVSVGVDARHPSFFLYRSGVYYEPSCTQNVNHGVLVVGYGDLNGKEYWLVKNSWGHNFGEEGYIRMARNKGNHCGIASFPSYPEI
inactive: [1] 0.032 | [2] -0.045 | [4] -0.068 | vemurafenib -0.053

DNAH10 (UniProt Q8IVF4)
inactive: [1] -0.034 | [4] -0.114 | Nexturastat A 0.434 | vemurafenib -0.067 | [6] -0.269 | givinostat 0.307 | barasertib 0.014

CTNNBL1 (UniProt Q8WYA6)
inactive: [3] 0.185 | vemurafenib -0.02 | [5] -0.166 | barasertib 0.012

ENTPD7 (UniProt Q9NQZ7)
inactive: [1] -0.033 | [3] 0.012 | [4] 0.142 | Nexturastat A 0.047 | [5] -0.1 | [6] -0.068 | givinostat 0 | barasertib -0.009

DLK1 (UniProt P80370)
inactive: [4] -0.033 | Nexturastat A -0.003 | vemurafenib -0.026

EIF2AK3 (UniProt Q9NZJ5)
inactive: [3] 0.036 | [4] -0.043 | Nexturastat A -0.595 | [5] -0.161 | [6] 0.244 | givinostat 0.027 | barasertib 0.151

DCAF12 (UniProt Q5T6F0)
inactive: [1] -0.136 | [6] 0.08

DDB1 isoform 2 (UniProt Q16531)
inactive: [1] -0.144 | Nexturastat A -0.061 | barasertib 0.116

DPYSL2 (UniProt Q16555)
inactive: [1] -0.056 | [3] 0.03 | [4] 0.033 | Nexturastat A -0.176 | vemurafenib -0.056 | [5] -0.002 | [6] -0.065 | givinostat 0.03 | barasertib 0

DNAL1 (UniProt Q4LDG9)
inactive: [2] 0.049 | [4] 0.069 | Nexturastat A -0.135 | vemurafenib 0.013 | barasertib 0.012

ENTR1 (UniProt Q96C92)
inactive: [3] -0.091 | vemurafenib 0.06 | [5] -0.105 | givinostat 0.062
